This is a sample that favours compounds with a hit; in the whole collection about 3% have one here.
KAT2A inh: inhibitors of human GCN5L2 histone acetyltransferase | AID 504327 | GCN5L2 HAT assay, ThioGlo1 CoA-SH fluorescence | 390,000 tested, 0.21% active | Potency, µM (top dose mostly 58.9 µM), without a hit: at the top dose activity change, negative = inhibition, hits mostly inhibitors | Q92830
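qHTS, 1536-well. 20nM enzyme, pH 7.5 HEPES/EDTA/Tween-20 buffer; 15 min compound preinc., RT. Start: 75uM H3(1-25), 70uM AcCoA, 50uM ThioGlo1. Read Ex340/Em540 at t=0 (autofluorescence flag) and t=20 min.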
12-LOX inh: inhibitors of human 12S-lipoxygenase ALOX12. P18054. Potency, µM (doses to about 108 µM), inactives show at the top dose activity change, negative = inhibition, actives largely listed as inhibitors. purified 12hLO, xylenol orange hydroperoxide absorbance. AID 1671190. 580,000 tested, 1.1% active
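Purified human 12hLO at 150 nM in 25 mM Hepes, 0.01% Triton X-100, pH 7.0, preincubated 15 min at room temperature with compound. Reaction started with 40 uM arachidonic acid, 30 min at room temperature. Hydroperoxide measured by Fe-xylenol orange, 573/405 nm absorbance ratio.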
VDR inh: blocks the human vitamin D receptor; AID 504847; 400,000 tested, 0.93% active; P11473; Potency, µM, for the others: max response, negative = inhibition, usual class: inhibitors; VDR-SRC2-3 peptide fluorescence polarization, 2 h
Target sequence (P11473 whole entry, looked up): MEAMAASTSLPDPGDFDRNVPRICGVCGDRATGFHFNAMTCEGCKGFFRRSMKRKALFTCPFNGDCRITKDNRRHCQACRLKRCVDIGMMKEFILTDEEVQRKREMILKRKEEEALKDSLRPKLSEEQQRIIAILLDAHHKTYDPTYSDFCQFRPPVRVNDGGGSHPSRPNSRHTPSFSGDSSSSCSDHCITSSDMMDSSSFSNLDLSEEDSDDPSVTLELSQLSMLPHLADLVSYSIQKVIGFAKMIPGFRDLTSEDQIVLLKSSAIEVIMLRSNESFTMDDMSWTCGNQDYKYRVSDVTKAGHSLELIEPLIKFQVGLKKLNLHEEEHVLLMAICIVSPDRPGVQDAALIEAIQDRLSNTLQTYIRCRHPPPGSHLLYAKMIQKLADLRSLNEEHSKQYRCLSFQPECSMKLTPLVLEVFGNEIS
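Inhibition of the VDR/SRC2-3 peptide interaction is quantified by fluorescence polarization. Compounds (23 nl, pintool) incubate with the reagents for 2 hours at ambient room temperature.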
PLK1 PBD inh: PLK1 (human) polo-box domain binding inhibition. 360,000 tested, 2.8% active. P53350. Plk1 PBD binding of FITC phosphopeptide, fluorescence polarization. Potency, µM, without a hit: max response, negative = inhibition, most hits filed as inhibitors; note: series mostly up to about 57 µM; nearly all actives have a fitted effect of over 65% in size
TbPYK confirm: confirmation of Trypanosoma brucei pyruvate kinase inhibitors. recombinant TbPYK, Kinase-Glo ATP luminescence. 890 tested, 67% active. AID 720569. shares compounds with PLK1 PBD inh. Potency, µM (series often up to 76.9 µM), inactives show at the top dose activity change, negative = inhibition, hits mostly inhibitors; note: nearly all actives have a fitted effect of over 70% in size
TbPYK orthogonal: TbPYK inhibition, orthogonal confirmation; recombinant TbPYK, ADP-Glo luminescence, 60 min; 890 tested, 62% active; shares compounds with PLK1 PBD inh; Potency, µM (titrated, usually from 76.9 µM), without a hit: top-dose activity change, negative = inhibition, usual class: inhibitors; note: nearly all actives have a fitted effect of over 75% in size
Active calls of the source: *; i = inactive; ? = inconclusive; . = no result given; [ ] = remark or other dose. Calls come from the whole dose curve; as a rule, active = well fitted curve in the direction sought with a large enough effect; inconclusive = small, poorly fitted or top-dose-only effect, or another doubt; inactive = no such curve, though single readings can be large; an effect the other way counts as inactive or inconclusive. % is set by controls: 0 for no effect and ±100 for the full control effect; potency is the fitted concentration of half-maximal effect.

SMILES	KAT2A inh	12-LOX inh	VDR inh	PLK1 PBD inh	TbPYK confirm	TbPYK orthogonal
COc1cccc(/C=N/N2C(=O)CSC2=S)c1O	-10.2%	35.5µM*	?	?	?	?
CCCCc1c(-c2ccccc2OC)ncn1Cc1ccc(F)cc1F	.	2.2%	.	.	.	.
FC(F)(F)Oc1ccc(Nc2nc(N3CCOCC3)nc(N3CCOCC3)n2)cc1	-6.0%	-9.5%	?	4.74µM*	5.4%	-4.3%
Cc1ccc(C2=CC(c3ccc(Cl)cc3)n3nc(-c4ccc(C)cc4)nc3N2)cc1 (stereo not given)	-8.8%	?	-3.6%	.	.	.
CCOC(=O)c1nn(-c2ccccc2C)c(=O)c(C#N)c1C	-5.2%	-7.8%	-0.2%	-5.6%	.	.
N#Cc1c(NC(NC(=O)c2ccco2)C(=O)c2ccccc2)sc2c1CCCC2 (stereo not given)	-21.6%	?	-28.3%	-20.1%	?	3.55µM*
CCN1CCN(C(c2cccc(OC)c2)c2sc3nc(C)nn3c2O)CC1 (stereo not given)	-1.7%	-15.0%	-8.6%	5.8%	.	.
Cn1c(=O)c2cc(S(=O)(=O)NC(Cc3ccccc3)C(=O)NCC3CCCO3)ccc2n(C)c1=O (stereo not given)	-2.2%	-2.2%	-5.4%	0.6%	.	.
CCOc1ccc(NC(=O)Cn2c(-c3ccccc3)nc(C)cc2=O)cc1	.	44.6%	.	.	.	.
CC(=O)c1ccc(NC(=O)c2sc3nc(C)c(C)c(C)c3c2N)cc1	-8.5%	6.6%	6.7%	-0.3%	.	.
Cc1ccc(Nc2nc3ccccc3c3nnc(C)n23)cc1Cl	0.7%	-1.8%	1.5%	.	.	.
CCC1Oc2ccc(C)cc2N(CC(=O)N(Cc2ccc(C)o2)C2CCCC2)C1=O (stereo not given)	-5.1%	-20.5%	?	?	15.8µM*	15.8µM*
CCOC(=O)c1ccc(NC(=O)c2sc3nc(N4CCOCC4)c4c(c3c2N)CCCC4)cc1	-21.9%	-8.3%	1.4%	-18.4%	?	?
C[C@H]1CCC/C=C/[C@@H]2C[C@H](O)C[C@H]2[C@H](O)[C@H](S(=O)c2ccc(O)cc2)CC(=O)O1 (stereo not given in full)	.	39.8µM*	?	10.6µM*	17.8µM*	12.6µM*
CC[N+](C)(CC)CC(=O)OCC1C(C)C=C(C)CC1C (stereo not given)	-17.4%	?	21.4%	-14.2%	.	.
O=C1NC[C@H](CC2CCCCC2)N(CCc2cccc3ccccc23)C1=O	.	-8.9%	.	-17.5%	.	.
O=C(Nc1ccc(S(=O)(=O)N2CCOCC2)cc1)c1ccco1	3.3%	0.0%	2.7%	-6.5%	.	.
CC1(C)[C@H](Cc2cc(CC3CCCCC3)on2)C[C@@H]1NC(=O)c1ccccc1	.	-0.4%[176 µM]	.	.	.	.
CCOc1ccc(N(CC)C(=O)COc2cc(=O)n(C)c3ccccc23)cc1	3.0%	?	-5.5%	-5.8%	.	.
CC(C)(C)c1[nH]c2ccccc2c1C=O	.	59.4%	.	.	.	.
Cc1ccc(NC(=S)Nc2cccc(S(=O)(=O)Nc3c(C)n(C)n(-c4ccccc4)c3=O)c2)cc1	-6.6%	?	-7.2%	?	.	.
COc1ccc(Cc2c(-c3ccccc3)nc3ccc(Cl)cn23)c(C)c1	.	?	.	-9.9%	.	.
NC(=O)C(Sc1ccc2ccccc2c1)c1ccccc1 (stereo not given)	.	14.5%	.	.	.	.
Fc1cccc(F)c1-c1csc(NCc2ccco2)n1	.	-3.9%	.	.	.	.
CC(=O)NC12CC3CC(C1)CC(C(=O)Nc1c(C)n(C)n(-c4ccccc4)c1=O)(C3)C2	0.4%	i	-3.6%	1.1%	.	.
SMILES	KAT2A inh	12-LOX inh	VDR inh	PLK1 PBD inh	TbPYK confirm	TbPYK orthogonal
CC1Cc2ccccc2N1CC(=O)Nc1ccc(N2CCOCC2)cc1 (stereo not given)	1.4%	-4.1%	-13.4%	-9.3%	.	.
COc1ccc(C(Nc2ccccn2)c2oc(CO)cc(=O)c2O)cc1 (stereo not given)	-5.8%	?	?	23.8µM*	39.7%	16.4%
Cc1[nH]c2ccccc2c1C1=CC(=O)C=CC1=O	.	?	28.2µM*	3.36µM*	0.562µM*	2.82µM*
O=[N+]([O-])c1cc2no[n+]([O-])c2cc1N1CCCCC1	.	?	39.8µM*	2.67µM*	2.24µM*	3.55µM*
NC(=O)CN1C(=O)/C(=c2\sc3nc(=O)c(Cc4ccccc4)nn3c2=O)c2ccccc21	-15.4%	0.0%	?	5.97µM*	28.2µM*	15.8µM*
N#Cc1cc2c(nc1SCc1cccnc1)CCCC2	-15.4%	?	1.8%	26.7µM*	3.98µM*	6.31µM*
COc1ccc2cnn(CC(=O)Nc3ccccc3)c(=O)c2c1OC	.	14.0%	.	.	.	.
COc1ccccc1NC(C)(C)c1nnnn1-c1ccc(OC)c(OC)c1	.	-25.2%	.	.	.	.
CCN(CC)C(=O)CSC1=C(C#N)C(c2cccs2)C=C(C)N1 (stereo not given)	-2.7%	?	3.6%	?	14.1µM*	14.1µM*
CN1CCC(N[C@H]2C[C@@H](Cc3cc(CN(C)Cc4ccccc4)on3)C2(C)C)CC1	.	20.4%[176 µM]	.	.	.	.
O=C(NCc1ccco1)c1cc2ccc(O)cc2oc1=O	?	0.0%	-4.7%	-13.0%	20µM*	2.8%
CCN(CC)c1ccc(N=C2C(=O)Nc3ccccc32)cc1	-27.2%	6.8%	?	-27.4%	?	-3.9%
CN1C(=O)C2(NC(=O)c3ccccc3N2C)c2ccccc21 (stereo not given)	-0.2%	3.9%	1.3%	2.5%	.	.
Nc1ccc(S(=O)(=O)c2cc(O)c3ccccc3c2O)cc1	.	?	?	2.67µM*	12.6µM*	31.6µM*
CCc1ccc(Cl)c(CC)c1NC(=O)C1CC2CCC(C1)C21SCCS1 (stereo not given)	.	2.4%	.	.	.	.
CCn1c(C)cc(C(=O)COC(=O)c2ccccc2[N+](=O)[O-])c1C	-3.1%	.	-15.6%	2.9%	?	3.1%
CC1CCCN(C(=O)c2nn(C)c3c2CSc2ccccc2-3)C1 (stereo not given)	?	?	-10.8%	?	7.94µM*	10µM*
COc1ccc(-c2cnn3c2NC(=O)CC3C(=O)Nc2ccc(F)c(Cl)c2)cc1OC (stereo not given)	.	4.5%	.	.	.	.
CCOC(=O)c1ccc(NC(=O)CN2C(=O)CSC2=O)cc1	-4.3%	-6.5%	15.5%	-1.6%	0.5%	-7.0%
CCCCOc1ccc(CNn2c(C)nc3ccccc3c2=O)cc1	-5.7%	8.2%	28.5%	0.3%	.	.
CCN(CC)C(=O)c1ccc2oc(CN3CCN(C(=O)Nc4cccc(Cl)c4C)CC3)nc2c1	.	0.0%	.	.	.	.
COC(=O)[C@@]1(Cc2ccc(F)cc2)[C@H]2C(CC(=O)C(=O)N3CCCC3)C(=O)C[C@H]2CN1C(=O)c1ccccc1 (stereo not given in full)	.	-26.5%	.	-13.9%	.	.
COc1ccc(CNC(=O)CN2C(=O)COc3ccc(S(=O)(=O)N4CCCCCC4)cc32)cc1	0.2%	0.0%	1.4%	.	.	.
Cc1nc(SCC(=O)c2cccc([N+](=O)[O-])c2)n[nH]1	-27.8%	?	25.1µM*	?	?	?

Source: PubChem (National Center for Advancing Translational Sciences (NCATS))
